{
  "source": "PubChem BioAssay (NCI)",
  "note": "This is part of a sample that, as a whole, favours compounds with a hit. Of some 83,000 tested, about 20% had one in any assay.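 Activity criterion: percent growth below 10, measured after cells in 96-well plates were exposed to a single compound concentration for 48 hours.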 A number with no mark means an inactive call. Active and inactive are the calls of the source.",
  "data": [
    {"tested_on": "SNB-75 CNS", "test": "NCI-60 one-dose screen, 48 h (100 = growth as untreated, 0 = no growth, -100 = all killed)", "details": "10 µM unless noted", "values": [
      {"smiles": "C#Cc1nc(C2=C(C)C(=O)/C(=N/OC(C)=O)C2)cs1", "growth": "-46.3% (active)"},
      {"smiles": "CSCCC(C(=O)O)N1C(=O)/C(=C/c2ccc(O)c(O)c2)SC1=S", "note": "(centres undefined)", "growth": "93.6%"},
      {"smiles": "CC(=NNc1ncnc2ccccc12)c1ccc(S(C)(=O)=O)cc1", "growth": "103%"},
      {"smiles": "Nc1c(C(=O)c2ccc(Br)cc2)oc2nc(-c3cnccn3)cc(-c3cccs3)c12", "growth": "98.3%"},
      {"smiles": "COc1cc(-c2nc3ccc(-c4nnc(SCC(=O)Nc5ccc(C(C)=O)cc5)o4)cc3[nH]2)cc(OC)c1OC", "growth": "96.6%"},
      {"smiles": "N#Cc1nc(-c2ccccc2)oc1S(N)(=O)=O", "growth": "91.7%"},
      {"smiles": "O=C(CN1C(=O)/C(=C/c2ccccc2)SC1=S)N1CCOCC1", "growth": "98.9%"},
      {"smiles": "Nc1ncc(-c2ccc3ncnc(N4CCc5cc(F)c(Cl)cc54)c3c2)cc1CO", "growth": "-28.6% (active)"},
      {"smiles": "Cc1ccc(C(=O)Nc2cccc(C(F)(F)F)c2)cc1Nc1nc(-c2cnccn2)nc2c1cnn2C", "growth": "77.4%"},
      {"smiles": "Clc1ccc2c(NCCCn3ccnc3)c3oc4ccc(Cl)cc4c3nc2c1", "growth": "70.2%"},
      {"smiles": "CN(C)CCCNc1c2ccc(Cl)cc2nc2c1oc1ccc(Cl)cc12", "growth": "45.2%"},
      {"smiles": "O=C(N/N=C/c1ccc[nH]1)c1[nH]c2ccc(Br)cc2c1-c1ccccc1", "growth": "27.3%"},
      {"smiles": "C#Cc1nc(C2=C(C)/C(=N/OCc3ccccc3)CC2)cs1", "growth": "-88.4% (active)"},
      {"smiles": "N#Cc1ccc(C(=O)CSc2nc(Nc3ccc(S(N)(=O)=O)cc3)c3ccccc3n2)cc1", "growth": "107%"},
      {"smiles": "C=CCn1c(SCC(=O)c2ccccc2)nnc1-c1c[nH]c2ccccc12", "growth": "96.4%"},
      {"smiles": "Cc1cc(=O)oc2cc(OCCCOc3ccc(/C=C/C(=O)Nc4ccc(Cl)cc4)cc3)ccc12", "growth": "73.3%"},
      {"smiles": "O=C(c1ccc(Cl)cc1)C1[C@H](c2ccc(Cl)cc2)[C@@H](c2ccccc2)NC12C(=O)Nc1ccc(Br)cc12", "note": "(some centres undefined)", "growth": "43.9%"},
      {"smiles": "C[C@@H](Nc1c(C#N)cnc2ccc(-c3cnc(N)nc3)cc12)c1ccccc1", "growth": "-13.2% (active)"},
      {"smiles": "CCN1C(=S)N(CC)C2C1NN=C1SC(c3ccccc3)=CC(=O)N12", "note": "(centres undefined)", "growth": "129%"},
      {"smiles": "CC(C)(O)c1cncc(-c2ccc3ncnc(N4CCc5cc(F)c(Cl)cc54)c3c2)c1", "growth": "-20% (active)"},
      {"smiles": "CC(C)(C)Nc1nc2c(OCCc3ccccc3)cccn2c1-c1ccccc1Cl", "growth": "34.5%"},
      {"smiles": "COc1ccc(/C=N/NC(=O)c2[nH]c3ccc(Br)cc3c2-c2ccccc2)s1", "growth": "26.4%"},
      {"smiles": "OC1CCN(CCCOc2c3ccccc3nc3c2oc2ccc(Cl)cc23)CC1", "growth": "21%"},
      {"smiles": "Cc1sc2c(c1C)c(=O)nc1c(-c3nc(-c4ccc(F)cc4)no3)n[nH]n12", "growth": "85.7%"},
      {"smiles": "CC(C)(C)Nc1nc2c(OCCc3ccccc3)cccn2c1-c1cccc(F)c1", "growth": "33.2%"}
    ]},
    {"tested_on": "SNB-19 CNS", "test": "NCI-60 one-dose screen, 48 h (100 = growth as untreated, 0 = no growth, -100 = all killed)", "details": "10 µM unless noted", "values": [
      {"smiles": "CCOC(=O)c1c(Nc2ccccc2)nn2c(N)c(C#N)c(-c3ccccc3)nc12", "growth": "89.4%"},
      {"smiles": "COC(=O)c1ccc(NC(=S)N2CCc3ccc([N+](=O)[O-])cc3C2)cc1O", "growth": "97.6%"},
      {"smiles": "CCCC(=O)NC(c1cccc(N(C)C)c1)c1cc(C)c2cccnc2c1O", "note": "(centres undefined)", "growth": "69.3%"},
      {"smiles": "COc1cc(/C=C/C(=O)c2cc(OC)c(OC)c(OC)c2)ccc1Oc1nc(NCCO)nc(N2CCOCC2)n1", "growth": "12.4%"},
      {"smiles": "CS(=O)(=O)c1ccc(-n2cc(/C=C/C(=O)c3ccc(NC(=O)CO[N+](=O)[O-])cc3)c(-c3ccc(Cl)cc3)n2)cc1", "growth": "84.9%"},
      {"smiles": "Cc1cc2nc3c4cc(Cl)ccc4n(CC(=O)NCCN(C)C)c3nc2cc1C", "growth": "81.5%"},
      {"smiles": "Cc1cc2nc3c4cc(Cl)ccc4n(CC(=S)NCCN(C)C)c3nc2cc1C", "growth": "4.89% (active)"},
      {"smiles": "NS(=O)(=O)c1ccc(Nc2nc(SCC(=O)c3ccc(Cl)cc3)nc3ccccc23)cc1", "growth": "97.8%"},
      {"smiles": "Clc1ccc2oc3c(NCCCN4CCOCC4)c4ccccc4nc3c2c1", "growth": "35.9%"},
      {"smiles": "Cc1ccc(/C=C/c2nn3c(-c4ccco4)nnc3s2)cc1C", "growth": "94.9%"},
      {"smiles": "N=C1CC(=O)NN1C(=O)CSc1nc2sc3c(c2c(=O)n1-c1ccc(Cl)cc1)CCCC3", "growth": "92.9%"},
      {"smiles": "O=C(NNc1nc2cc(F)ccc2n2c(CN3CC4(COC4)C3)ccc12)c1cnccn1", "growth": "29.4%"},
      {"smiles": "COc1cc2nc(-c3ccc(C)cc3)cc(OCCCNCC3CCCO3)c2cc1OC", "note": "(centres undefined)", "growth": "92.1%"},
      {"smiles": "CS(=O)(=O)c1ccc(-c2nc3ccccn3c2C=Nc2ccc(Cl)cc2)cc1", "growth": "89.1%"},
      {"smiles": "C#Cc1nc(C2=C(C)C(=O)/C(=N/OC(C)=O)C2)cs1", "growth": "96.2%"},
      {"smiles": "CSCCC(C(=O)O)N1C(=O)/C(=C/c2ccc(O)c(O)c2)SC1=S", "note": "(centres undefined)", "growth": "97.9%"},
      {"smiles": "CC(=NNc1ncnc2ccccc12)c1ccc(S(C)(=O)=O)cc1", "growth": "97.6%"},
      {"smiles": "Nc1c(C(=O)c2ccc(Br)cc2)oc2nc(-c3cnccn3)cc(-c3cccs3)c12", "growth": "97.1%"},
      {"smiles": "COc1cc(-c2nc3ccc(-c4nnc(SCC(=O)Nc5ccc(C(C)=O)cc5)o4)cc3[nH]2)cc(OC)c1OC", "growth": "100%"},
      {"smiles": "N#Cc1nc(-c2ccccc2)oc1S(N)(=O)=O", "growth": "95.3%"},
      {"smiles": "O=C(CN1C(=O)/C(=C/c2ccccc2)SC1=S)N1CCOCC1", "growth": "99%"},
      {"smiles": "Nc1ncc(-c2ccc3ncnc(N4CCc5cc(F)c(Cl)cc54)c3c2)cc1CO", "growth": "19.1%"},
      {"smiles": "Cc1ccc(C(=O)Nc2cccc(C(F)(F)F)c2)cc1Nc1nc(-c2cnccn2)nc2c1cnn2C", "growth": "86%"},
      {"smiles": "Clc1ccc2c(NCCCn3ccnc3)c3oc4ccc(Cl)cc4c3nc2c1", "growth": "82.8%"},
      {"smiles": "CN(C)CCCNc1c2ccc(Cl)cc2nc2c1oc1ccc(Cl)cc12", "growth": "38.2%"},
      {"smiles": "O=C(N/N=C/c1ccc[nH]1)c1[nH]c2ccc(Br)cc2c1-c1ccccc1", "growth": "30.6%"},
      {"smiles": "C#Cc1nc(C2=C(C)/C(=N/OCc3ccccc3)CC2)cs1", "growth": "72.8%"},
      {"smiles": "N#Cc1ccc(C(=O)CSc2nc(Nc3ccc(S(N)(=O)=O)cc3)c3ccccc3n2)cc1", "growth": "100%"},
      {"smiles": "C=CCn1c(SCC(=O)c2ccccc2)nnc1-c1c[nH]c2ccccc12", "growth": "98.3%"},
      {"smiles": "Cc1cc(=O)oc2cc(OCCCOc3ccc(/C=C/C(=O)Nc4ccc(Cl)cc4)cc3)ccc12", "growth": "89.6%"},
      {"smiles": "O=C(c1ccc(Cl)cc1)C1[C@H](c2ccc(Cl)cc2)[C@@H](c2ccccc2)NC12C(=O)Nc1ccc(Br)cc12", "note": "(some centres undefined)", "growth": "60.5%"},
      {"smiles": "C[C@@H](Nc1c(C#N)cnc2ccc(-c3cnc(N)nc3)cc12)c1ccccc1", "growth": "26.3%"},
      {"smiles": "CCN1C(=S)N(CC)C2C1NN=C1SC(c3ccccc3)=CC(=O)N12", "note": "(centres undefined)", "growth": "98.5%"},
      {"smiles": "CC(C)(O)c1cncc(-c2ccc3ncnc(N4CCc5cc(F)c(Cl)cc54)c3c2)c1", "growth": "25.2%"},
      {"smiles": "CC(C)(C)Nc1nc2c(OCCc3ccccc3)cccn2c1-c1ccccc1Cl", "growth": "18.4%"},
      {"smiles": "COc1ccc(/C=N/NC(=O)c2[nH]c3ccc(Br)cc3c2-c2ccccc2)s1", "growth": "30.6%"},
      {"smiles": "OC1CCN(CCCOc2c3ccccc3nc3c2oc2ccc(Cl)cc23)CC1", "growth": "21.8%"},
      {"smiles": "Cc1sc2c(c1C)c(=O)nc1c(-c3nc(-c4ccc(F)cc4)no3)n[nH]n12", "growth": "101%"},
      {"smiles": "CC(C)(C)Nc1nc2c(OCCc3ccccc3)cccn2c1-c1cccc(F)c1", "growth": "20.4%"}
    ]}
  ]
}
